Results from PubChem BioAssay.
The source made the active and inactive calls.

Assays:
[1] = system: Plasmodium falciparum Sir2 (PF13_0152, Sir2A); test: Plasmodium falciparum Sir2A binding compounds – biochemical, small-molecule microarray, 635 nm fluorescence, primary screen (AID 1098); conditions: fluorescence 635 nm, higher = more signal;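 also: score merges spot fluorescence intensity with its signal-to-noise ratio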
[2] = probe aDKK1 binding to arrayed compounds – biochemical, biotinylated probe, 635/667 nm fluorescence, primary screen (AID 1099); conditions: small-molecule microarray, higher = more signal;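 also: score merges 667nm spot fluorescence with signal to noise across triplicate slides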
[3] = probe aCHRDL2 binding to arrayed compounds – biochemical, biotinylated probe, 635/667 nm fluorescence, primary screen (AID 1100); conditions: small-molecule microarray, higher = more signal
[4] = change in splice reporter luminescence, either direction, cell-based, HEK293, spliceosome inhibition project, primary screen (AID 1101); conditions: HEK293 splicing luciferase reporter, 24 h, higher = more signal, called active from +8 up or from −8 down;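 also: HEK293 cells carrying a splicing-competent luciferase reporter gene; test concentration not given here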
[5] = molecular target: Fibroblast growth factor 10 (Homo sapiens) (UniProt O15520); test: compounds binding fibroblast growth factor 10 – biochemical, small-molecule microarray, 635 nm fluorescence, primary screen (AID 1102); conditions: FGF10 binding, fluorescence 635 nm, higher = more signal
[6] = system: glycogen synthase kinase-3 (GSK3A per assay name; protocol says GSK3B); test: compounds binding glycogen synthase kinase-3 – biochemical, small-molecule microarray, 635 nm fluorescence, GSK3A, primary screen (AID 1103); conditions: fluorescence 635 nm, higher = more signal; also: the record names both GSK3A and GSK3B
[7] = molecular target: Epidermal growth factor receptor (Homo sapiens) (UniProt P00533); test: compounds binding epidermal growth factor receptor – biochemical, small-molecule microarray, 635 nm fluorescence, primary screen (AID 1104); conditions: EGFR binding, higher = more signal;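 also: score merges 667 nm emission intensity with spot signal to noise over triplicate slides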
[8] = molecular target: Follistatin-related protein 3 (Homo sapiens) (UniProt O95633); test: compounds binding follistatin-related protein 3 – biochemical, small-molecule microarray, 635 nm fluorescence, primary screen (AID 1105); conditions: FSTL3 binding, higher = more signal;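 also: score merges emission near 667 nm and signal to noise per printed spot across three slides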
[9] = molecular target: Dickkopf-related protein 1 (Homo sapiens) (UniProt O94907); test: small molecules binding DKK1 protein – biochemical, small-molecule microarray, 635 nm fluorescence scan, primary screen (AID 1106); conditions: higher = more signal;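 also: score merges emission near 667 nm with signal to noise over three replicate slides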
[10] = system: Inhibin beta A chain (activin A); test: small molecules binding activin A – biochemical, small-molecule microarray, 635 nm fluorescence scan, primary screen (AID 1107); conditions: INHBA, higher = more signal;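 also: mouse activin A protein probed at 4.33 µg/mL on printed slides; score merges bound-protein fluorescence near 667 nm with spot signal-to-noise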
[11] = system: Human papillomavirus type 1a protein E7 (residues 44-93); test: small molecules binding HPV E7 44-93 – biochemical, small-molecule microarray, residues 44-93, 635 nm fluorescence, primary screen (AID 1108); conditions: fluorescence 635 nm, higher = more signal;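 also: E7 fragment applied at 1 µg/mL in TBST for 1 h at 4 C; score combines spot fluorescence with its signal to noise ratio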
[12] = hepatitis C replication reporter changes, two-sided – Huh7 cells, luciferase reporter, HCV replication inhibitor project, primary screen (AID 1109); conditions: Huh7 HCV replicon luciferase reporter, 48 h; higher = more signal;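 also: huh7 hepatoma cells harbouring a luciferase neomycin HCV replicon reporter; luciferase luminescence as measure of HCV replicon replication; test concentration not given here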
[13] = molecular target: Left-right determination factor 2 (Homo sapiens) (UniProt O00292); test: small molecules binding LEFTY2 protein – biochemical, small-molecule microarray, 635 nm fluorescence scan, primary screen (AID 1110); conditions: higher = more signal
[14] = molecular target: Calmodulin-1 (Homo sapiens) (UniProt P0DP23); test: small molecules binding calmodulin-1 with EGTA – biochemical, small-molecule microarray, Cy5-labelled CALM1, profiling panel (AID 1111); conditions: Cy5-CALM1 binding fluorescence, higher = more signal;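 also: labelled calmodulin applied in Tris saline Tween buffer holding calcium plus EGTA and DTT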
[15] = molecular target: Calmodulin-1 (Homo sapiens) (UniProt P0DP23); test: small molecules binding Ca-loaded calmodulin-1 – biochemical, small-molecule microarray, Cy5-labelled CALM1, plus calcium, artefact control for SMM control-protein annotation, profiling panel (AID 1112); conditions: Cy5-CALM1 binding fluorescence, higher = more signal;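 also: score merges spot fluorescence with signal to noise from triplicate slides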
[16] = probe aWnt5a binding to arrayed compounds – biochemical, biotinylated probe, 635/667 nm fluorescence, primary screen (AID 1113); conditions: small-molecule microarray, higher = more signal;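 also: score merges 667 nm fluorescence intensity with signal-to-noise per printed feature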
[17] = probe aShh binding to arrayed compounds – biochemical, biotinylated probe, 635/667 nm fluorescence, primary screen (AID 1114); conditions: small-molecule microarray, higher = more signal;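 also: probe is biotin-labelled aShh protein from a stem cell growth factor screen; measures binding of labelled protein to compounds printed on the slide; score merges feature fluorescence at 667 nm with signal-to-noise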
[18] = probe aNog binding to arrayed compounds – biochemical, biotinylated probe, 635/667 nm fluorescence, primary screen (AID 1115); conditions: small-molecule microarray, higher = more signal;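 also: probe is biotinylated aNog protein used at 0.15 µg/mL for 1 h at 4 C; z-score combines 667 nm fluorescence of each spot with its signal to noise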
[19] = molecular target: Torsin-1A-interacting protein 1 (Homo sapiens) (UniProt Q5JTV8); test: compound microarray binding of lysate hLAP1 – cell lysate, small-molecule microarray, COS7 lysate, 635/667 nm fluorescence, primary screen (AID 1116); conditions: 635 nm fluorescence, higher = more signal
[20] = molecular target: Alpha-bungarotoxin (Bungarus multicinctus) (UniProt P60615); test: compounds binding labelled alpha-BTX control protein – biochemical, small-molecule microarray, Alexa647 label, 635/667 nm fluorescence, artefact control for SMM control protein annotation, profiling panel (AID 1117); conditions: alpha-BTX-A647 binding fluorescence, higher = more signal
Alpha-bungarotoxin (Bungarus multicinctus), sequence (P60615 whole entry, looked up): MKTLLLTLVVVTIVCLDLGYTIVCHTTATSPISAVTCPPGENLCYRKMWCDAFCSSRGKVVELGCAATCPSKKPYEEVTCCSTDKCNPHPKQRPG

Left-right determination factor 2 (Homo sapiens), sequence (O00292 whole entry, looked up): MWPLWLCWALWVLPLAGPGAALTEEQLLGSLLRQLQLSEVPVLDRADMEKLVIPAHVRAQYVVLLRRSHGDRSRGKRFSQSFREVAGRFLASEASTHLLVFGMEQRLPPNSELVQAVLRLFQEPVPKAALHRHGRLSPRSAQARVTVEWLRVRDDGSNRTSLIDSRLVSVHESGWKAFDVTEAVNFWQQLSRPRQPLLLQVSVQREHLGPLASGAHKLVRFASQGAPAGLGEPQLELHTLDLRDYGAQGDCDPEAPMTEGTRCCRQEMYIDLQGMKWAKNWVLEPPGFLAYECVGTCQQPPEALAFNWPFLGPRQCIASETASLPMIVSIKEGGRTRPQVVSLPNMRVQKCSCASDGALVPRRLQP
Fibroblast growth factor 10 (Homo sapiens), sequence (O15520 whole entry, looked up): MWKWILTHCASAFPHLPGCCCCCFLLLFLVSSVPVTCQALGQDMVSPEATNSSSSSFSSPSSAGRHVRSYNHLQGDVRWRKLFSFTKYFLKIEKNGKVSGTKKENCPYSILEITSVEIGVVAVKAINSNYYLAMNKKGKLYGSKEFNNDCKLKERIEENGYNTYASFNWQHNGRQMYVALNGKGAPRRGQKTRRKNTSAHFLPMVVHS
Dickkopf-related protein 1 (Homo sapiens), sequence (O94907 whole entry, looked up): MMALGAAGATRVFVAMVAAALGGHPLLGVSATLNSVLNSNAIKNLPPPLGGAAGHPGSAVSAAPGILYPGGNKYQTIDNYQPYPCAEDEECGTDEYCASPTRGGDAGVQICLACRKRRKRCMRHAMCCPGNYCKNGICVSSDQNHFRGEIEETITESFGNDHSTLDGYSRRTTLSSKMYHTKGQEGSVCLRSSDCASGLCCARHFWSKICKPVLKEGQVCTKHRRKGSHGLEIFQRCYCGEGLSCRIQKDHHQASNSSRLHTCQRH
Follistatin-related protein 3 (Homo sapiens), sequence (O95633 whole entry, looked up): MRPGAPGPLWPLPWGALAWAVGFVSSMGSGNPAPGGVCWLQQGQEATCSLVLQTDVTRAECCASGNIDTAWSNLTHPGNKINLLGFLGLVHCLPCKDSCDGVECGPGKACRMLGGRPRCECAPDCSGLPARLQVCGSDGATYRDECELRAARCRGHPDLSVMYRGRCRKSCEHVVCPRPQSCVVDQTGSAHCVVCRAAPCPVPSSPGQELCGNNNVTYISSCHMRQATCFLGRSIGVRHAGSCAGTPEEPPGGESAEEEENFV
Epidermal growth factor receptor (Homo sapiens), sequence (P00533 whole entry, looked up): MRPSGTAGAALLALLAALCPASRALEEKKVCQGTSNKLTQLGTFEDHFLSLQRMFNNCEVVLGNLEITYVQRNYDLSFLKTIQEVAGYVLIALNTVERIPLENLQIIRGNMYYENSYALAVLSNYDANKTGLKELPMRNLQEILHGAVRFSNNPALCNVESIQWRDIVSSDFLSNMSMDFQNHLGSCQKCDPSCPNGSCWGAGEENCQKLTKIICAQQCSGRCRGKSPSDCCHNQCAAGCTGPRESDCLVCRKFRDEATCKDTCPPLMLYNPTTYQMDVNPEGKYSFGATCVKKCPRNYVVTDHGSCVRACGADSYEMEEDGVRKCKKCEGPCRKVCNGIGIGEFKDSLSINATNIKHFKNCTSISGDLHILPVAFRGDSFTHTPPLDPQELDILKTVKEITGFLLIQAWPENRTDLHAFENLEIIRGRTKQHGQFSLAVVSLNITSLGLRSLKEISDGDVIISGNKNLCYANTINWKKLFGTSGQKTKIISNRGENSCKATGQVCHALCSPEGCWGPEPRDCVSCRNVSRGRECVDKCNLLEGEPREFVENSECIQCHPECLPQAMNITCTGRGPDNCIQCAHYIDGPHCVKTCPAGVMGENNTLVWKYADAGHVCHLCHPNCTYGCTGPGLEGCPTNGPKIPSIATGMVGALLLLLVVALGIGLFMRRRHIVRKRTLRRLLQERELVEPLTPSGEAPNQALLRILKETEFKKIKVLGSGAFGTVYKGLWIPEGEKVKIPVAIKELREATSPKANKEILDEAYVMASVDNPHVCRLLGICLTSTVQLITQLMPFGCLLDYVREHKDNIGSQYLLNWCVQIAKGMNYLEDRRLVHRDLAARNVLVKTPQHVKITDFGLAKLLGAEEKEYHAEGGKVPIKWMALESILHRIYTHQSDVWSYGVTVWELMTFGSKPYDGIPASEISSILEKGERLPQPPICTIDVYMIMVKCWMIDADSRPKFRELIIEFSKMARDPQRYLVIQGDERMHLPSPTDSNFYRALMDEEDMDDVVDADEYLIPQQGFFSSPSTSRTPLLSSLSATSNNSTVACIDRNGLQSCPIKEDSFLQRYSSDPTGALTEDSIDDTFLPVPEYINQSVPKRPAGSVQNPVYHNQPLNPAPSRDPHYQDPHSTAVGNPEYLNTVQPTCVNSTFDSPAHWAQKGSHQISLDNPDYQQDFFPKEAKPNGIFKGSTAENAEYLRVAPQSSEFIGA
Torsin-1A-interacting protein 1 (Homo sapiens), sequence (Q5JTV8 whole entry, looked up): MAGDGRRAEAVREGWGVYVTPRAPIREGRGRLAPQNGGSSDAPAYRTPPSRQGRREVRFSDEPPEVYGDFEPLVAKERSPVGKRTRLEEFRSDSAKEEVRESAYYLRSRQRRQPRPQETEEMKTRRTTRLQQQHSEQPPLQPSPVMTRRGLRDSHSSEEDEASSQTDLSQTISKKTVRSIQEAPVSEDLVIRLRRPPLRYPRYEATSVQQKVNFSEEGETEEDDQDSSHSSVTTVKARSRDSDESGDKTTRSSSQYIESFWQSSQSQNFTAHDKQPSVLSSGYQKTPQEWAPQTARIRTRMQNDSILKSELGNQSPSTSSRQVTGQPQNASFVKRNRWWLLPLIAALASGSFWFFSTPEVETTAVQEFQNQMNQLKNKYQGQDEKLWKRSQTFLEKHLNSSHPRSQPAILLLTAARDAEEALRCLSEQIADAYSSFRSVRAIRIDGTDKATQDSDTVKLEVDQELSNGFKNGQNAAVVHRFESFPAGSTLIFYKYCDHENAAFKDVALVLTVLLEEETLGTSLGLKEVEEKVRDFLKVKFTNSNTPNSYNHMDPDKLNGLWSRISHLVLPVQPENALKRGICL

Compound	composite z-score [1]	composite z-score [2]	composite z-score [3]	z-score [4]	composite z-score [5]	composite z-score [6]	composite z-score [7]	composite z-score [8]	composite z-score [9]	composite z-score [10]	composite z-score [11]	z-score [12]	composite z-score [13]	composite z-score [14]	composite z-score [15]	composite z-score [16]	composite z-score [17]	composite z-score [18]	composite z-score [19]	composite z-score [20]
COC(=O)[C@@]1(Cc2ccc(OC)cc2)[C@H]2c3cc(C(=O)N4CCCC4)n(Cc4ccc(C)c(F)c4F)c3C[C@H]2CN1C(=O)c1ccccc1	1.05	1.09	1.33	-0.282 (inactive)	0.791	1.29	-0.139	1.18	-0.602	0.702	1.48	-2.34	-0.401	2.14	1.3	-0.0553	-0.155	1.65	0.113	1.55
COC(=O)C(CC#Cc1ccc2c(c1)[C@]1(C(=O)N2)[C@H](C(=O)Nc2nc3ccccc3s2)[C@H]2C(=O)O[C@H](c3ccccc3)[C@H](c3ccccc3)N2[C@@H]1c1ccc(O)cc1)C(=O)OC	1.18	0.381	0.454	-0.204 (inactive)	1.28	1.29	0.642	1.4	0.829	0.381	1.45	-0.801	0.829	0.728	0.255	0.027	-0.0977	0.406	1.89	0.982
C=CCN1C(=O)[C@]2(O[C@H](CCn3cc([C@H](O)c4ccccc4)nn3)[C@@H]([Si](C)(C)c3ccc(OC)cc3)[C@@H]2C)c2ccccc21	0.474	-0.291	0.414	3.39 (inactive)	-0.364	-0.781	-1.25	-0.581	-0.651	0.162	-1.22	-2.71	-0.901	-0.525	0.227	-0.124	-0.0146	-0.223	-0.252	-1.56
COCCCNC(=O)[C@]1(CCC(=O)OC(C)(C)C)N=C(c2ccc(OCCCO)cc2)O[C@@H]1c1ccccc1CN=[N+]=[N-]	1.42	0.639	0.608	0.378 (inactive)	1.41	1.3	-0.504	0.35	-0.299	0.733	1.31	-1.74	0.254	1.38	0.282	0.45	0.147	2.04	1.29	0.312
COC(=O)[C@@]1(Cc2ccc(OC)cc2)[C@H]2c3cc(C(=O)N4CCCC4)n(CCN4CNCC4=O)c3C[C@H]2CN1C(=O)c1ccccc1	1.8	2.4	1.41	0.908 (inactive)	1.03	-0.16	0.656	-0.711	-0.462	0.949	0.218	-0.0994	-0.0543	1.14	0.751	1.19	2.77	2.43	1.11	-0.169
Cc1ccc(N2C(=O)c3ccccc3[C@@H](C(=O)NC3CC3)[C@@H]2c2ccc(CO)cc2)nc1	1.24	-0.201	0.908	0.942 (inactive)	-1.5	-0.968	-1.58	-1.38	-2.23	-0.314	-1.51	-0.312	-3.3	-1.35	-1.25	-0.268	-0.0866	-0.126	-0.13	-1.36
CCCCCCc1nc(-c2cc(C)c(OC)c(C)c2)cc2c1[Si](C(C)C)(C(C)C)OC2	-0.218	-0.12	-0.0937	-2.3 (inactive)	-0.0932	0.194	-0.314	-0.105	-0.0304	0.641	0.0047	0.777	-0.21	-0.268	-0.256	-0.124	-0.273	-0.244	-0.359	0.19
COCCCNC(=O)[C@@H]1c2ccccc2C(=O)N(Cc2ccccc2Cl)[C@H]1c1ccc(CO)cc1	0.471	0.167	0.199	0.5 (inactive)	0.629	1.17	0.245	0.715	0.412	0.975	0.867	0.318	0.67	-0.48	-0.613	-0.0792	0.0684	-0.382	1.51	-0.195
[N-]=[N+]=Nc1ccccc1[C@@H]1OC(c2ccc(OCCCO)cc2)=N[C@]1(CCS(=O)(=O)c1ccccc1)C(N)=O	1.37	0.708	1.25	-0.752 (inactive)	1.09	1.23	0.0129	1.22	-0.329	0.992	1.38	0.272	-0.109	0.925	0.629	0.29	0.57	1.51	1.81	0.992
CCS[C@H]1[C@@H](C(=O)O)[C@H](c2ccc(C)cc2)N(S(=O)(=O)c2ccc(C)cc2)[C@@H]1CC	0.673	0.686	0.907	0.269 (inactive)	1.14	0.793	0.0771	1.1	-0.0423	0.626	1.39	0.841	0.0041	0.83	0.0072	-0.1	-0.0035	1.11	0.827	0.834
CCC(CC)C(O)C1C=CC2C(=O)NC(=O)C2N1Nc1ccc(Cl)cc1Cl (stereo not given)	1.28	0.921	1	1.6 (inactive)	0.626	0.451	-0.304	0.934	-0.267	0.764	0.672	-0.759	-0.46	1.93	1.15	-0.12	0.234	-0.452	0.247	1.05
